Our source for the binding signal values is PMC7862700, “An all-to-all approach to the identification of sequence-specific readers for epigenetic DNA modifications on cytosine”.

What all share (assay): DAPPL (digital affinity profiling via proximity ligation, sequencing); 10 mM Tris-HCl pH 7.5, 50 mM NaCl, 1 mM DTT, 4% glycerol, room temperature, 30 min; GST-TFs on glutathione beads, 16-mer random dsDNA library, 0.1% formaldehyde crosslink after washing; high values mean tight binding
One test concerns the target T1, FLI1 (Homo sapiens, UniProt Q01543 1-452).
T1 sequence: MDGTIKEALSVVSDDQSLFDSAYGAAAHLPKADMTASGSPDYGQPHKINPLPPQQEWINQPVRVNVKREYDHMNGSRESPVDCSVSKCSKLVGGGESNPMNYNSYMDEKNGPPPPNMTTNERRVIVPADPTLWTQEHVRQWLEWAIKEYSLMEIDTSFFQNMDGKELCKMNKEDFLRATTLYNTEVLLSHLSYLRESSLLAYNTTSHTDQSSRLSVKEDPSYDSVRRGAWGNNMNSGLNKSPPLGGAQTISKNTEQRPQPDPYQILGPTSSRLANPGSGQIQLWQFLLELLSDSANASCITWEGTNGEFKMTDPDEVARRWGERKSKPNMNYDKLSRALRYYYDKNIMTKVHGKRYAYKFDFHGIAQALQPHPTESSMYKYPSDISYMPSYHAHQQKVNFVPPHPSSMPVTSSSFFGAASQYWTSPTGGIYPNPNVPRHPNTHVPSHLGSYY
Particulars: protein: recombinant; tags: N-terminal GST; dsDNA, one strand shown. The method, boiled down:
(§1)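 In yeast, human transcription factors were expressed with a GST fusion, then pulled down on glutathione beads and given DNA barcodes. Pooled with a tag-only sample, they were exposed to 200 nmole of a 16-mer random double-stranded DNA library (Tris/NaCl/DTT/glycerol buffer, room temperature, 30 min), washed, crosslinked with 0.1% formaldehyde, proximity-ligated using BsaI/T4 ligase for 1 h at 37 °C, PCR-amplified and read on an Illumina NextSeq500. Each hexamer's frequency of reads for a factor, divided by the matching frequency for the tag-only sample, gives the binding signal.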

A further test concerns the target T2, ELK1 (Homo sapiens, UniProt P19419 1-428).
T2 sequence: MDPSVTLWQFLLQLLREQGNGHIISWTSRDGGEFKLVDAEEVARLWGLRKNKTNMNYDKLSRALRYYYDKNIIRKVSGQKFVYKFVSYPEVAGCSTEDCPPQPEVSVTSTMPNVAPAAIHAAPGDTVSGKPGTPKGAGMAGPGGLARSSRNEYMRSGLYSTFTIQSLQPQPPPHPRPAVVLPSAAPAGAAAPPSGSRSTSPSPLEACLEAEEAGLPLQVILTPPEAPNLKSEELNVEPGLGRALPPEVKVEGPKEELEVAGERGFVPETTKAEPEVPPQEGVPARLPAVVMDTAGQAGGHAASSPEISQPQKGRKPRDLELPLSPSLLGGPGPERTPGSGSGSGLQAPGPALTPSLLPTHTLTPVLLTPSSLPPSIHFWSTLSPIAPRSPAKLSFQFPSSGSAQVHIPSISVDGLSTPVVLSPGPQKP
The settings on record: protein: recombinant; tags: N-terminal GST; dsDNA, one strand shown. The method, boiled down:
as §1

The next test addresses T3, GABPA (Homo sapiens, UniProt Q06546 1-454).
T3 sequence: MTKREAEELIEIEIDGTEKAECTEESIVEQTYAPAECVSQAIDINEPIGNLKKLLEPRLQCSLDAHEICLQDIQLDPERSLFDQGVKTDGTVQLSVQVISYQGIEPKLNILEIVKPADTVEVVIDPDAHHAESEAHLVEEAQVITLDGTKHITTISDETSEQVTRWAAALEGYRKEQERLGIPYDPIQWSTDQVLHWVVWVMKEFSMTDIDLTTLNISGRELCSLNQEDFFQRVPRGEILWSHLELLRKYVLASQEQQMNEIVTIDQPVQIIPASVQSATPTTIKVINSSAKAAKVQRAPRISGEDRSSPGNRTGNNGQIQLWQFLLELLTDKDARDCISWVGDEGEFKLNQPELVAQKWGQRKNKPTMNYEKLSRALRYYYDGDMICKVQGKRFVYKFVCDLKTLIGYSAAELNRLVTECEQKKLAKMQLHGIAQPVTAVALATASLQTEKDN
The settings on record: protein: recombinant; tags: N-terminal GST; dsDNA, one strand shown. The method, boiled down:
as §1

The next test has as its target T4, ERG (Homo sapiens, UniProt P11308 1-479).
T4 sequence: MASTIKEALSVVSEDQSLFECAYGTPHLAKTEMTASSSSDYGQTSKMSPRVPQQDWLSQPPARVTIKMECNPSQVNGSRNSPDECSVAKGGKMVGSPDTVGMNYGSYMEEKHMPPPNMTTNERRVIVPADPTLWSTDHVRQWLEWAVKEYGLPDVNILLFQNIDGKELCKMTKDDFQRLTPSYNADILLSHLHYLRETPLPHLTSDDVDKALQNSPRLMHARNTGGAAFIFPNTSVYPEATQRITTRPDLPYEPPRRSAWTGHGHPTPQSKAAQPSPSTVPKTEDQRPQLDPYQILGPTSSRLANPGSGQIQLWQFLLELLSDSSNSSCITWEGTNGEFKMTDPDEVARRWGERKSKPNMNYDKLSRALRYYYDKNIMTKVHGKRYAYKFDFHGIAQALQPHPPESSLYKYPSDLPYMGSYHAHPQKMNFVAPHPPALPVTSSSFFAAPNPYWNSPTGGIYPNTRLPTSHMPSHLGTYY
Particulars: protein: recombinant; tags: N-terminal GST; dsDNA, one strand shown. The method, boiled down:
as §1

For another test, the target named is ELF1 (Homo sapiens, UniProt P32519 1-619). Particulars: protein: recombinant; tags: N-terminal GST; dsDNA, one strand shown. The method, boiled down: as §1
ELF1, sequence (P32519 whole entry): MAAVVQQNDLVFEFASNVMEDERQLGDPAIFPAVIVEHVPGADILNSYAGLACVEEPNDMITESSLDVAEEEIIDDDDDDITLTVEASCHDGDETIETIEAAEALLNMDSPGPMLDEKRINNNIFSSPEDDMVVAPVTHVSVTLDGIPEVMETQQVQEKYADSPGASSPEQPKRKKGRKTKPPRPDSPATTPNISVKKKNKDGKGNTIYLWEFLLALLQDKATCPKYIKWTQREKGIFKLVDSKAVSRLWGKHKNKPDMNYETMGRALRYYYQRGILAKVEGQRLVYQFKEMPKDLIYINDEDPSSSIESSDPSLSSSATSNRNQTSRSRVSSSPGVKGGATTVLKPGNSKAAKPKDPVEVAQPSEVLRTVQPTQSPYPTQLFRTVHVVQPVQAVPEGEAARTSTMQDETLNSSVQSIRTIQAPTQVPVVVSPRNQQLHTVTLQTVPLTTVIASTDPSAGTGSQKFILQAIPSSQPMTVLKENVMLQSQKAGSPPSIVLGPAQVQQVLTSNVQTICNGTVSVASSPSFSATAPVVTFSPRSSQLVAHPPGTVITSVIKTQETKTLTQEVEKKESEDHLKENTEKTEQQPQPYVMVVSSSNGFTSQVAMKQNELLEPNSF
The target in the next test is T5, EHF (Homo sapiens, UniProt Q9NZC4 1-300).
T5 sequence: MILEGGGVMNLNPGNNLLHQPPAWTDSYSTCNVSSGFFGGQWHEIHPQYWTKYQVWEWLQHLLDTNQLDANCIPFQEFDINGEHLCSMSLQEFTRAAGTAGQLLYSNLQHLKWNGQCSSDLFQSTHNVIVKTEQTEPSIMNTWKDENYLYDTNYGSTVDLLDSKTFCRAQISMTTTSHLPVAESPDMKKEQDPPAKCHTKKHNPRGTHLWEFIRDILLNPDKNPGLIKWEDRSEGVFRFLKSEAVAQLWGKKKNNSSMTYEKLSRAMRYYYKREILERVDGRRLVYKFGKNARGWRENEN
The settings on record: protein: recombinant; tags: N-terminal GST; dsDNA, one strand shown. The method, boiled down: as §1

A further test concerns the target SPI1 (Homo sapiens, UniProt P17947 1-270). The settings on record: protein: recombinant; tags: N-terminal GST; dsDNA, one strand shown. The method in brief:
as §1

For another test, the target named is SPIB (Homo sapiens, UniProt Q01892 1-262). Particulars: protein: recombinant; tags: N-terminal GST; dsDNA, one strand shown. The method in brief:
as §1

The next test deals with T6, ELK3 (Homo sapiens, UniProt P41970 1-407).
T6 sequence: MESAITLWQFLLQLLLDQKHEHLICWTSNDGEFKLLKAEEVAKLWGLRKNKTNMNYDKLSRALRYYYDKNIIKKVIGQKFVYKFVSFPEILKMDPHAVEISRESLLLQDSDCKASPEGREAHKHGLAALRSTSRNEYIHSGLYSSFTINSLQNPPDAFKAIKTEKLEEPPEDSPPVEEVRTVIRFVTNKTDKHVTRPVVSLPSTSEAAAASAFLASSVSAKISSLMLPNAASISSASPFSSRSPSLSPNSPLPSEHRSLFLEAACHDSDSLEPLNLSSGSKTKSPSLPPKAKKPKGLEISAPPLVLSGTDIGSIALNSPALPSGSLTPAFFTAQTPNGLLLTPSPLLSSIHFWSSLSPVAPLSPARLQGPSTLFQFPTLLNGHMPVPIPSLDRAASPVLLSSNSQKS
Particulars: protein: recombinant; tags: N-terminal GST; dsDNA, one strand shown. The method, boiled down: as §1

The target in a further test is T7, FEV (Homo sapiens, UniProt Q99581 1-238).
T7 sequence: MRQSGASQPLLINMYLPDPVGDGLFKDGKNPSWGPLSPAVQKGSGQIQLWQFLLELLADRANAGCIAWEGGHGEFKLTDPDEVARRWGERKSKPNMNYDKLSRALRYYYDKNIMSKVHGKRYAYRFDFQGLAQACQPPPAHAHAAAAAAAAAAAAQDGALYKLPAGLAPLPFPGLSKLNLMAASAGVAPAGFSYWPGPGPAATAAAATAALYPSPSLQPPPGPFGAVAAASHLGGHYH
The settings on record: protein: recombinant; tags: N-terminal GST; dsDNA, one strand shown. The method, boiled down: as §1

In another test the target is ETV5 (Homo sapiens, UniProt P41161 1-510). The settings on record: protein: recombinant; tags: N-terminal GST; dsDNA, one strand shown. The method in brief: as §1
ETV5, sequence (P41161 whole entry): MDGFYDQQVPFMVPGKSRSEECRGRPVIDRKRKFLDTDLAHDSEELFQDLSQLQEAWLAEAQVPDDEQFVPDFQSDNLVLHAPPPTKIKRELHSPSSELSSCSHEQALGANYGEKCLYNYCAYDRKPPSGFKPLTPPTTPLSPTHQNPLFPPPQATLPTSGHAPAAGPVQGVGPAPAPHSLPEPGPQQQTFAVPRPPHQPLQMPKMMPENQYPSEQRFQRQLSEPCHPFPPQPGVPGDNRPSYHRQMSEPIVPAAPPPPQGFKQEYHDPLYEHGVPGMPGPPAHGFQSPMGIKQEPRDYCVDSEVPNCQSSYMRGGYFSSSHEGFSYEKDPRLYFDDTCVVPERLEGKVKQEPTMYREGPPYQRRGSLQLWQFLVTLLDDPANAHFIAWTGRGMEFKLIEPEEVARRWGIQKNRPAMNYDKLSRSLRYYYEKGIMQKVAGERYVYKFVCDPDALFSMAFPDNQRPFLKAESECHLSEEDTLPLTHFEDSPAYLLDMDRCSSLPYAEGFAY
A further test deals with HSF1 (Homo sapiens, UniProt Q00613 1-529). The settings on record: protein: recombinant; tags: N-terminal GST; chain copies: 3; dsDNA, one strand shown. The method, boiled down:
as §1

The target of the next test is T8, SPIC (Homo sapiens, UniProt Q8N5J4 1-248).
T8 sequence: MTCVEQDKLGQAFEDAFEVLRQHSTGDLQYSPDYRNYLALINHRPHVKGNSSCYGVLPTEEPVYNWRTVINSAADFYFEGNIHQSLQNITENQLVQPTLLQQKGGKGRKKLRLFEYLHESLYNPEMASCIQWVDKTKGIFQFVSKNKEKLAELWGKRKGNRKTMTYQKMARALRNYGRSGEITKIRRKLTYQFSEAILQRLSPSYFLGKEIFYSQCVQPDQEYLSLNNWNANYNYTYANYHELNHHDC
Particulars: protein: recombinant; tags: N-terminal GST; dsDNA, one strand shown. The method, boiled down:
as §1

A further test addresses ELF4 (Homo sapiens, UniProt Q99607 1-663). The settings on record: protein: recombinant; tags: N-terminal GST; dsDNA, one strand shown. The method, boiled down: as §1
A further test has as its target T9, ELK4 (Homo sapiens, UniProt P28324-2 1-405).
T9 sequence: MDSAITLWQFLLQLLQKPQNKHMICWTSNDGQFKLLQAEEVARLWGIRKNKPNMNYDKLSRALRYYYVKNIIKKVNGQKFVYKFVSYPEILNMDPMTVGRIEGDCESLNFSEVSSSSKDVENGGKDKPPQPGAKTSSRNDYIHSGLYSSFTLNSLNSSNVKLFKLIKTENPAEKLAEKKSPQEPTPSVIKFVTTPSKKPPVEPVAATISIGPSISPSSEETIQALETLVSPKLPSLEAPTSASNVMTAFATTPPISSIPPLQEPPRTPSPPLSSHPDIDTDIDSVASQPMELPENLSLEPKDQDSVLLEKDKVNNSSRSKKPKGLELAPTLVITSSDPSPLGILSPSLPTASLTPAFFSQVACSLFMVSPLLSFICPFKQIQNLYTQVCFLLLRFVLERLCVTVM
The settings on record: protein: recombinant; tags: N-terminal GST; dsDNA, one strand shown. The method, boiled down: as §1

A further test addresses T10, ETV2 (Homo sapiens, UniProt O00321 1-342).
T10 sequence: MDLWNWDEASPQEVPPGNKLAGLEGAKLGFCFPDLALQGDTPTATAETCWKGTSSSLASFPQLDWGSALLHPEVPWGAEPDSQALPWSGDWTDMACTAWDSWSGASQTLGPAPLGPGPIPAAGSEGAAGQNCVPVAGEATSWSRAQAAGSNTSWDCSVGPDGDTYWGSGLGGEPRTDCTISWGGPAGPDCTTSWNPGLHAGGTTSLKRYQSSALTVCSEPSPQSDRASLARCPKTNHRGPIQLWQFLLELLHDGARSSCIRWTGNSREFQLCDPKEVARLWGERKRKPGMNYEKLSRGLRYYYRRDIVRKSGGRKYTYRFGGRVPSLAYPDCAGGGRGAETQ
Particulars: protein: recombinant; tags: N-terminal GST; dsDNA, one strand shown. The method in brief: as §1

Another test concerns the target T11, ELF3 (Homo sapiens, UniProt P78545 1-371).
T11 sequence: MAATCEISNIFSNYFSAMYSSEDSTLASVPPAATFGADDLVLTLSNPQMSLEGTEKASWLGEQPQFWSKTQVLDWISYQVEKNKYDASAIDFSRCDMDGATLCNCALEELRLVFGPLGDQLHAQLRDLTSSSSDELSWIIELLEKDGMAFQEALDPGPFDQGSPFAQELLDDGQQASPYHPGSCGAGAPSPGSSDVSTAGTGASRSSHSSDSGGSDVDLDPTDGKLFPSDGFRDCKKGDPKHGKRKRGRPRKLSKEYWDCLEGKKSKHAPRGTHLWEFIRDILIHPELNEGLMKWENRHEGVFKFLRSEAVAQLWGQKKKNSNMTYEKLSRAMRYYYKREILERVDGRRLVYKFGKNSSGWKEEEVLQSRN
The settings on record: protein: recombinant; tags: N-terminal GST; dsDNA, one strand shown. The method, boiled down: as §1

A further test concerns the target CRX (Homo sapiens, UniProt O43186 1-299). Particulars: protein: recombinant; tags: N-terminal GST; dsDNA, one strand shown. The method in brief: as §1
The target of a further test is ETV1 (Homo sapiens, UniProt P50549 1-477). The settings on record: protein: recombinant; tags: N-terminal GST; dsDNA, one strand shown. The method, boiled down:
as §1

HSF1, sequence (Q00613 whole entry): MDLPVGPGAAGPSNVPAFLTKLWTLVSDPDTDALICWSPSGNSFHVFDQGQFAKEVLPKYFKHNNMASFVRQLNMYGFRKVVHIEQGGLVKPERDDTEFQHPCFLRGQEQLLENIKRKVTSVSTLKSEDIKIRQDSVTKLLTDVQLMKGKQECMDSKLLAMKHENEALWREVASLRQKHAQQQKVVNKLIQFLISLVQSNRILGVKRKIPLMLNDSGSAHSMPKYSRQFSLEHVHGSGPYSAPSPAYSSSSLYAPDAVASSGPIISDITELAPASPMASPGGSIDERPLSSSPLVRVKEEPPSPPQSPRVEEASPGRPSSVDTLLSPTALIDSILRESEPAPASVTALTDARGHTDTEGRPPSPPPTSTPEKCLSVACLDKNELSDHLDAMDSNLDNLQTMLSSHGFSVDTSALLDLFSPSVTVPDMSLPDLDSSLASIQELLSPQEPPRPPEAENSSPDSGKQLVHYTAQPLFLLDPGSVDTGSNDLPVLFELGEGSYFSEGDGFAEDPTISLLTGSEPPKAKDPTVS
ELF4, sequence (Q99607 whole entry): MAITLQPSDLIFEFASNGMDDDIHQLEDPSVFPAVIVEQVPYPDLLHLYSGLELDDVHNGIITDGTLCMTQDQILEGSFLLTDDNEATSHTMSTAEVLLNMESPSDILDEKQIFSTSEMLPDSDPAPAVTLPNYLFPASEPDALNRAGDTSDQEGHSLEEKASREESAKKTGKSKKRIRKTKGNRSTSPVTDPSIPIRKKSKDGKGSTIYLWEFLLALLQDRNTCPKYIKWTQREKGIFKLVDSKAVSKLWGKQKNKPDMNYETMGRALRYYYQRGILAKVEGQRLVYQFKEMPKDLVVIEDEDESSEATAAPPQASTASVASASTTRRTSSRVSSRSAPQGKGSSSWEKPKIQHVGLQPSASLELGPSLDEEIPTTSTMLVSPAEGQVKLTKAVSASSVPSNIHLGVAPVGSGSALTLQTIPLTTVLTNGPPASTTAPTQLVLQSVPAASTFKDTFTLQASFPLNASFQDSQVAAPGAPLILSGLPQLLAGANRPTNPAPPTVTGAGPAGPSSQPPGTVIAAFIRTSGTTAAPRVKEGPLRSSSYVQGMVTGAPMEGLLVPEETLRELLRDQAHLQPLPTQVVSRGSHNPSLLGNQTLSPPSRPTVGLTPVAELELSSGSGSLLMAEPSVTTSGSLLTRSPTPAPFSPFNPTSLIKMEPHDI
SPIB, sequence (Q01892 whole entry): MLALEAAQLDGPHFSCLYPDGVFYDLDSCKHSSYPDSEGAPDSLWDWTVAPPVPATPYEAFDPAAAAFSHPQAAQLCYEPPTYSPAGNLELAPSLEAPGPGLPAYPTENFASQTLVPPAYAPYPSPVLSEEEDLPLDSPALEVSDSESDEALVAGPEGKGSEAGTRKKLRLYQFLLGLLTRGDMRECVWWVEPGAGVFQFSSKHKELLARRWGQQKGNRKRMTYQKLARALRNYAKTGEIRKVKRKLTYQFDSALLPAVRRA
CRX, sequence (O43186 whole entry): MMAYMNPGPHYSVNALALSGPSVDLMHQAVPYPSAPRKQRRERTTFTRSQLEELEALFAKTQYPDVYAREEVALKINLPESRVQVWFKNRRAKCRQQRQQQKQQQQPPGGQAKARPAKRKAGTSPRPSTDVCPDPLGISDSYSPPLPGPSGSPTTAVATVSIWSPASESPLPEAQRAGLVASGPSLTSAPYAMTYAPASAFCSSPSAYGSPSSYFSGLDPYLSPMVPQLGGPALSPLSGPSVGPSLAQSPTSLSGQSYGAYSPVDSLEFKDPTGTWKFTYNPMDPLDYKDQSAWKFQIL
ETV1, sequence (P50549 whole entry): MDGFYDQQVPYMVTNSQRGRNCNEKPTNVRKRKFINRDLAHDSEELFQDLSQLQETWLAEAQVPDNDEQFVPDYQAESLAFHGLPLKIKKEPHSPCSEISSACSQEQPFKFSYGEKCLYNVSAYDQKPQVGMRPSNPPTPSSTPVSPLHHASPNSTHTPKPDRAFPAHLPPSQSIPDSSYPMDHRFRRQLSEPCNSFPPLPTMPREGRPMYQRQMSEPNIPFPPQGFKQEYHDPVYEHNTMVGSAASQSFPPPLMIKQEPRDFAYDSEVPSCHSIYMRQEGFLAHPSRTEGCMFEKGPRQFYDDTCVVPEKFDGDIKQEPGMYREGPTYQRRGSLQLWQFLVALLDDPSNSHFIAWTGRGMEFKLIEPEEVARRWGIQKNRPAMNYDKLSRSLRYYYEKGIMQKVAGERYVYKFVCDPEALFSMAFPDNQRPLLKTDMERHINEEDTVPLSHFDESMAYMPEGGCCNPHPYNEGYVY

Turning to TACGGC, the binding signal with FLI1 is 1.18 fold enrichment (6-mer frequency, TF over GST control); in the test with ELK1 it was 1.25 fold enrichment (6-mer frequency, TF over GST control); in the test with GABPA, 1.23 fold enrichment (6-mer frequency, TF over GST control); with ERG, 1.24 fold enrichment (6-mer frequency, TF over GST control); with ELF1, 1.18 fold enrichment (6-mer frequency, TF over GST control); with EHF it was 1.2 fold enrichment (6-mer frequency, TF over GST control). Besides, the binding signal in the test with SPI1 was 1.18 fold enrichment (6-mer frequency, TF over GST control); with SPIB, 1.25 fold enrichment (6-mer frequency, TF over GST control); with ELK3 it was 1.16 fold enrichment (6-mer frequency, TF over GST control); with FEV, 1.15 fold enrichment (6-mer frequency, TF over GST control); with ETV5 it was 1.15 fold enrichment (6-mer frequency, TF over GST control); in the test with HSF1, 1.02 fold enrichment (6-mer frequency, TF over GST control). The binding signal with SPIC was 1.05 fold enrichment (6-mer frequency, TF over GST control); with ELF4, 1.28 fold enrichment (6-mer frequency, TF over GST control); with ELK4, 1.19 fold enrichment (6-mer frequency, TF over GST control); with ETV2, 1.12 fold enrichment (6-mer frequency, TF over GST control); with ELF3, 1.14 fold enrichment (6-mer frequency, TF over GST control); with CRX it was 1.2 fold enrichment (6-mer frequency, TF over GST control). For the same sequence, in the test with ETV1, the binding signal is 1.14 fold enrichment (6-mer frequency, TF over GST control).
